Screens from PubChem BioAssay.
Sm TGR block: inhibitors of Schistosoma mansoni thioredoxin glutathione reductase. Q962Y6. Potency, µM (highest dose often 114 µM), inactives show top-dose activity change, negative = inhibition, actives largely listed as inhibitors. purified TGR, DTNB reduction, TNB absorbance 405 nm. AID 485364. actives 3% (n = 360,000); also: % is scaled to controls: 0 for no effect and ±100 for the full control effect; nearly all actives have a fitted effect of over 60% in size
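Kinetic colorimetric format: TGR-catalysed, NADPH-driven DTNB reduction monitored via TNB absorbance. Enzyme dispensed at 20 nM; compound exposure 15 min at room temperature before reaction start.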
Pf growth 48h: inhibits P. falciparum growth in the first generation, 48 h | P. falciparum luciferase growth in erythrocytes, 48 h | Potency, µM (highest dose often 28.7 µM), for the others: at the top dose activity change, negative = inhibition, most hits filed as inhibitors | actives 5.9% (n = 310,000) | AID 504832; also: % is scaled to controls: 0 for no effect and ±100 for the full control effect
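Here the parasites carry a stable luciferase gene and grow inside erythrocytes in Albumax-based RPMI medium with compound for one erythrocytic cycle. Activity is scored as loss of luminescent signal.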
SARS PLP yeast: SARS-CoV PLP inhibition in yeast. actives 0.19% (n = 330,000). S. cerevisiae expressing SARS-CoV PLpro, growth rescue. Potency, µM (series often up to 32.9 µM), for inactives: at the highest dose activity, positive = growth rescue, hits mostly activators; calls by dose curve; also: 0% is about no effect; nearly all actives have a fitted effect of over 55% in size
Pf growth 96h: inhibits malaria parasite growth, 96 h; Potency, µM (highest dose often 28.7 µM), without a hit: at the top dose activity change, negative = inhibition, usual class: inhibitors; actives 6.9% (n = 320,000); AID 504834; P. falciparum luciferase reporter growth, 96 h; also: % is scaled to controls: 0 for no effect and ±100 for the full control effect
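Infected RBCs, 2% Hct / 0.05% parasitemia final; luciferase-reporter P. falciparum; cpd 96 h, 37 C, 5% CO2; luciferase detection reagent; luminescence.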
The depositor's hits bear a star; ? = inconclusive; . = not tested or not shown; [ ] = remark or other dose. Only some compounds are listed: those with a hit (about 12% of all), similar ones and a draw of the others. Unless noted, calls follow the shape of the dose curve; as a rule, active = well fitted curve in the direction sought with a large enough effect; inconclusive = small, poorly fitted or top-dose-only effect, or another doubt; inactive = no such curve, though single readings can be large; an effect the other way counts as inactive or inconclusive. Potency is read from the fitted curve at half-maximal effect.

SMILES | Sm TGR block | Pf growth 48h | SARS PLP yeast | Pf growth 96h
COc1ccc(CCC2(C)NC(=O)N(C(C)C(=O)Nc3ccccc3F)C2=O)cc1 (stereo not drawn) | -1% | -27% | 2% | ?
COc1ccc(CNC(=O)c2cc3cc(S(=O)(=O)N4CCCCC4)ccc3n2C)c(OC)c1 | 6% | . | . | .
O=C(Nc1nc2n(n1)C(c1ccc(Cl)cc1)C=C(c1ccccc1)N2)c1ccco1 (stereo not drawn) | -9% | . | . | .
COCCCNC(=S)Nc1ccc(C)cc1[N+](=O)[O-] | 45µM* | -3%[5.75 µM] | -1% | 9%
C=C(C)c1cccc(C(C)(C)NC(=O)NCc2ccncc2)c1 | 26% | 13µM* | 0% | ?
Cc1ccc(-c2csc(/C(C#N)=C(\O)CCl)n2)cc1 | 18µM* | 58% | -2% | 27%
O=C(O)c1ccc(CNCc2ccc(Cl)cc2)s1 | -9% | . | . | .
CCC1CCCCN1S(=O)(=O)c1ccc(S(=O)(=O)N(Cc2ccccn2)CC2CCCO2)cc1 (stereo not drawn) | -15% | -28% | -37% | 17%
CC(C)C(NC=C1C(=O)OC(C)(C)OC1=O)C(=O)O (stereo not drawn) | -18% | 19% | 2% | .
CCN1CCN(c2ncnc3sc4c(c23)CCC(C)C4)CC1 (stereo not drawn) | -10% | ? | 3% | -2%
CC(SCc1ccccc1)C(=O)N/N=C/c1ccc(OCC(=O)NCc2ccco2)cc1 (stereo not drawn) | -22% | 4% | 2% | 1.7µM*
CC(C)c1ccc(NC(=O)CSc2n[nH]c(=O)n2Cc2ccco2)cc1 | -14% | ? | 1% | 13µM*
CC(=O)c1ccc(NC(=S)NC(C)c2ccc(Cl)cc2Cl)cc1 (stereo not drawn) | -15% | 2.3µM* | -4% | ?
NC(=O)c1ccccc1NC(=O)/C=C/c1c(Cl)cccc1Cl | 8% | 180% | 1% | 13µM*
CC(c1ccccc1)n1c(-c2ccc(C(C)(C)C)cc2)n[nH]c1=S (stereo not drawn) | -3% | 20% | 3% | 4.7µM*
CCOC(=O)C1CCN(C(c2ccc(C)cc2)c2sc3nc(-c4ccco4)nn3c2O)CC1 (stereo not drawn) | -6% | . | . | .
CCCCN1C(=O)CC(Nc2ccc(CC)cc2)C1=O (stereo not drawn) | ? | 129% | -11% | -26%
COc1ccc(OC)c(CCNC(=O)Cn2nc(C)n3c(cc4sccc43)c2=O)c1 | 5% | . | . | .
COc1ccc(C)cc1NC(=O)CN1CCN(S(=O)(=O)c2ccc3ccccc3c2)CC1 | 7% | ? | -5% | 12µM*
c1ccc(Cn2nnnc2C(c2ccncc2)N2CCOCC2)cc1 (stereo not drawn) | 4% | 15% | 6% | 0.74µM*
COc1ccc(NC2CCCN(C(=O)CCN3Cc4ccccc4C3=O)C2)cc1 (stereo not drawn) | -2% | 10% | -3% | 8.3µM*
Cc1noc(C)c1C(=O)OCC(=O)Nc1ccc(S(N)(=O)=O)cc1 | -2% | -3% | 3% | -15%
COc1ccc(Cc2nnc(Nc3ccc(C)cc3)o2)cc1OC | -8% | 2.9µM* | -2% | ?
Cc1ccc(COC(=O)c2cc(S(=O)(=O)N3CCCCC3)ccc2N2CCOCC2)cc1 | 5% | 9.3µM* | -2% | ?
CC(=O)N1CCC(=NNc2nc3ccccc3[nH]2)CC1 | 0% | ? | -6% | ?
SMILES | Sm TGR block | Pf growth 48h | SARS PLP yeast | Pf growth 96h
COc1ccc(/C=N/NC(=O)c2cc(-c3ccccc3OC(C)C)nc3ccccc23)cc1CN1CCOCC1 | 3% | 3% | -2% | 2%
CC(C)N(CCC(=O)c1ccc2ccccc2c1)Cc1ccccc1 | 0.13µM* | -26% | . | 24%
O=C(O)c1cccc(NS(=O)(=O)c2ccc3c(c2)C(=O)c2ccccc2C3=O)c1 | 0% | 24% | 0% | -18%
COc1cc(S(=O)(=O)NCC2COCCO2)ccc1-n1cnnn1 (stereo not drawn) | 9% | -17% | 0% | 12µM*
Cc1ccc(C)c(NC(=O)CSc2nccn2-c2cccc(C)c2C)c1 | 8% | . | . | .
COc1ccc(N(C(=O)c2ccncc2)S(=O)(=O)c2cccs2)cc1 | 25µM* | 3% | -10% | 6%
CCCN(C(=O)Cn1cnc2onc(-c3ccc(F)cc3)c2c1=O)c1cccc(Cl)c1 | -2% | . | . | .
CCOC(=O)c1c(C)c(C(=O)NCCc2ccc(OC)cc2)c(C)n1C | 8% | . | . | .
CCOc1ccc(S(=O)(=O)Nc2ccccc2C(=O)Nc2ccccc2N2CCOCC2)cc1 | 1% | -13% | -3% | .
CN(C)CCN(Cc1ccccc1)S(=O)(=O)c1ccc(-c2cc(C(F)(F)F)on2)s1 | 9% | . | . | .
CC(C)NC(=O)CCCN1C(=O)c2ccccc2Sc2ncccc21 | 79µM* | 12% | 1% | 0.26µM*
C=CCN1C(=O)/C(=C\C(C)=C\c2ccccc2)SC1=S | -10% | -8% | -1% | -18%
COCCCN(Cc1ccco1)C(=O)Cn1ncc2c([nH]c3ccccc32)c1=O | -28% | ? | -1% | ?
COc1ccccc1C(CCN(Cc1ccccc1)C(C)=O)c1ccco1 (stereo not drawn) | 18µM* | ? | -3% | ?
Cn1c(SCC(=O)c2ccc3c(c2)NC(=O)CO3)nc2ccccc21 | . | 28% | 1% | 30%
Cc1ccccc1C(O)(Cc1ccccc1)C1CN2CCC1CC2 (stereo not drawn) | -14% | . | -2% | 10µM*
Cc1cccc2cc(C(c3nnnn3Cc3ccc4c(c3)OCO4)N3CCCC3)c(=O)[nH]c12 (stereo not drawn) | 11µM* | 7.4µM* | 1% | ?
CCOc1ccccc1-c1nc(-c2cc3ccc(C)cc3[nH]c2=O)no1 | 0% | 9.3µM* | 7% | -6%
CCCC(C(=O)NCc1ccco1)N(C(=O)CNS(=O)(=O)c1ccccc1)c1ccccc1OC (stereo not drawn) | -16% | 10µM* | 6% | ?
CCCCCn1c(CCNC(=O)c2cccs2)nc2ccccc21 | 2% | ? | -8% | -19%
COc1ccc(CCNC(=O)c2ccncc2)cc1OC | -3% | 22% | -8% | 39%
O=C1OC(c2cccs2)=N/C1=C/c1ccc(-c2cccc(C(=O)O)c2)o1 | 22µM* | 99% | 5% | 30%
O=C1CC(N2CCSCC2)C(=O)N1c1cccc(Cl)c1 (stereo not drawn) | 28µM* | 24% | -17% | ?
